Screening results: PubChem BioAssay, National Center for Advancing Translational Sciences (NCATS)
Compounds with a hit are over-represented: about 17% of the library has one in this group of screens.
DT40 TDP1 no CPT: qHTS for Inhibitors of human tyrosyl-DNA phosphodiesterase 1 (TDP1): qHTS in cells in absence of CPT; Potency, µM (highest dose often 46.2 µM), inactives show at the top dose activity change, negative = growth inhibition, hits mostly inhibitors; AID 686978, 2013; DT40 Tdp1-/- hTDP1 cells, no CPT, ATP luminescence, 48 h; 420,000 tested, 15% active; also: % is scaled to controls: 0 for no effect and ±100 for the full control effect; nearly all actives have a fitted effect of over 55% in size
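DT40 Tdp1-/-;hTDP1 cells, no CPT (DMSO vehicle only), 400 cells/well; compounds pin-transferred; ≥48 hr, 37 °C; CellTiter-Glo 30 min RT dark, luminescence read.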
HepG2 tox: qHTS for Inhibitors of TGF-b: Cytotox Counterscreen | HepG2 CAGA-GFP viability, ATP luminescence, 18 h | Potency, µM (doses to about 46.1 µM), inactives show at the top dose activity change, negative = cytotoxicity, hits mostly cytotoxic | 410,000 tested, 0.76% active | AID 588856, 2011
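HepG2 CAGA-GFP cells (1000/well, DMEM with 1% FBS) received compound, then TGF-beta at 500 pg/mL final, and were incubated 18 hours at 37 degrees C. Viability was read by CellTiter-Glo luminescence. Media-only wells were set as complete cell-killing and DMSO as no toxicity.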
HT1080 IDH1KD tx: qHTS for induction of synthetic lethality in tumor cells producing 2HG: qHTS for the HT-1080-IDH1KD cell line. 360,000 tested, 2% active. HT-1080 IDH1 knockdown viability, ATP luminescence, 48 h. Potency, µM (series often up to 46.1 µM), inactives show at the highest dose activity, negative = toxicity, actives largely listed as cytotoxic;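 also: 0% = DMSO wells and -100% = cell-free medium wells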
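% activity derives from luminescence (CellTiter-Glo), normalised to DMSO and no-cell wells. HT-1080-IDH1KD cells, 750/well, had 48 h compound exposure at 37 °C.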
TGFb SMAD3 inh: qHTS for Inhibitors of TGF-b. Potency, µM (series often up to 46.1 µM), without a hit: top-dose activity, negative = inhibition, usual class: inhibitors. AID 588855, 2011. HepG2 CAGA-GFP TGF-b/SMAD3 reporter, GFP fluorescence, 18 h; TGF-beta stimulated, 500 pg/mL final. 410,000 tested, 1.2% active; also: % is scaled to controls: 0 for no effect and ±100 for the full control effect; nearly all actives have a fitted effect of over 65% in size
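HEPG2 CAGA-GFP, 1000 cells/well; 2 h settle, 37 C; cpd via pin tool; TGF-b 500 pg/mL final; 18 h, 37 C; GFP imaging ex488/em500-530; %Activity normalised to -TGF-b and +DMSO controls; CRC fit, curve class.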
TDP1 cell CPT: qHTS for Inhibitors of human tyrosyl-DNA phosphodiesterase 1 (TDP1): qHTS in cells in presence of CPT; AID 686979, 2013; Potency, µM (series often up to 46.2 µM), inactives show at the top dose activity change, negative = growth inhibition, usual class: inhibitors; chicken DT40 Tdp1-/-;hTDP1 cells + 20 nM CPT, ATP luminescence, 48 h; 420,000 tested, 12% active; also: % is scaled to controls: 0 for no effect and ±100 for the full control effect; nearly all actives have a fitted effect of over 55% in size
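Chicken DT40 Tdp1-/- cells complemented with human TDP1, 400 cells/well, exposed to compounds plus 20 nM camptothecin for at least 48 h at 37 C; viability read as ATP content by CellTiter-Glo luminescence.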
HT1080NT lethal: qHTS for induction of synthetic lethality in tumor cells producing 2HG: qHTS for the HT-1080-NT fibrosarcoma cell line; HT-1080-NT fibrosarcoma viability, CellTiter-Glo ATP luminescence, 48 h; Potency, µM (doses to about 46.1 µM), for the others: top-dose activity, negative = less viability, actives largely listed as cytotoxic; 360,000 tested, 1.6% active; AID 686970, 2013;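 also: NT is the 2HG producing partner of a matched IDH1 knockdown line; 0% = DMSO-treated cells and -100% = media-only wells without cells; nearly all actives have a fitted effect of over 55% in size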
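Viability of the 2HG-overproducing fibrosarcoma line after 48 hours of compound exposure at 37 degrees C was determined by luminescence with CellTiter-Glo, and concentration-effect curves were then fitted and categorized.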
* = called active by the depositor; [ ] = dose if it differs, or a comment. Calls follow the shape of the dose curve; as a rule, active = well fitted curve in the direction sought with a large enough effect; inconclusive = small, poorly fitted or top-dose-only effect, or another doubt; inactive = no such curve, though single readings can be large; an effect the other way counts as inactive or inconclusive. Potency is read from the fitted curve at half-maximal effect.

Screening Cc1cc(C)c2c(n1)nn1c(C)c(CCC(=O)Nc3cccc(C)c3C)c(C)nc21 returned DT40 TDP1 no CPT 7.3µM*, HepG2 tox -1%, TGFb SMAD3 inh -3% and TDP1 cell CPT 7.3µM*.
NS(=O)(=O)c1ccc(NC(=O)/C(=C/c2ccncc2)NC(=O)c2ccccc2)cc1 was read as DT40 TDP1 no CPT -8%, HepG2 tox 6%, HT1080 IDH1KD tx 14%, TGFb SMAD3 inh 2%, TDP1 cell CPT -4% and HT1080NT lethal 10%.
For CN(C(=O)CSc1cccc[n+]1[O-])c1ccccc1 the results were DT40 TDP1 no CPT 6%, HepG2 tox -1%, HT1080 IDH1KD tx 1%, TGFb SMAD3 inh 1%, TDP1 cell CPT -9% and HT1080NT lethal 10%.
For CCCCCCN1C=CC(=C2C(=O)c3ccccc3C2=O)C=C1 the results were DT40 TDP1 no CPT inconclusive, HepG2 tox -23%, HT1080 IDH1KD tx 2%, TGFb SMAD3 inh 8%, TDP1 cell CPT inconclusive and HT1080NT lethal 2%.
Screening OC(c1ccc(Cl)c(F)c1)c1ncc(-c2ccccc2F)[nH]1 (stereo unspecified) returned DT40 TDP1 no CPT inconclusive, HepG2 tox -29%, HT1080 IDH1KD tx inconclusive, TGFb SMAD3 inh 4%, TDP1 cell CPT 16µM* and HT1080NT lethal inconclusive.
Screening CC(C)(C)CC(C)(C)N=C1Nc2cc(Cl)c(Cl)cc2N[C@]12C[C@H]1CCCC(=O)N3CC[C@@H](C2)[C@@H]13 returned DT40 TDP1 no CPT 11µM*, HepG2 tox -44%, TGFb SMAD3 inh 7.1µM* and TDP1 cell CPT inconclusive.
Screening CC(C)CN(C(=O)Cn1c(C(F)(F)F)nc2ccccc21)c1c(N)n(Cc2ccccc2)c(=O)[nH]c1=O returned DT40 TDP1 no CPT -1%, HepG2 tox -42%, HT1080 IDH1KD tx 6%, TGFb SMAD3 inh 5%, TDP1 cell CPT 2% and HT1080NT lethal 11%.
For CC(=O)c1ccccc1Oc1ncnc(N)c1[N+](=O)[O-] the results were DT40 TDP1 no CPT 16%, HepG2 tox -11%, HT1080 IDH1KD tx 0%, TGFb SMAD3 inh 10%, TDP1 cell CPT -12% and HT1080NT lethal 9%.
COc1ccc(OC)c(C(=O)c2c(C)oc3cc([N+](=O)[O-])c(O)c([N+](=O)[O-])c23)c1 was read as DT40 TDP1 no CPT inconclusive, HepG2 tox 6%, HT1080 IDH1KD tx -6%, TGFb SMAD3 inh 1%, TDP1 cell CPT inconclusive and HT1080NT lethal 5%.
Screening COc1ccc(NC(=S)NC2CCCCC2)cn1 returned DT40 TDP1 no CPT -9%, HepG2 tox 5%, HT1080 IDH1KD tx -12%, TGFb SMAD3 inh inconclusive, TDP1 cell CPT 7% and HT1080NT lethal 9%.
`Cn1cc(-c2cc3n(n2)CCC(=O)N3CCCC(=O)NCc2ccc(F)cc2)c2ccccc21` gave DT40 TDP1 no CPT inconclusive, HepG2 tox -4%, TGFb SMAD3 inh -28% and TDP1 cell CPT 16µM*.
For CCOC(=O)/C(C#N)=C/c1cc(C)n(-c2ccc(C)cc2)c1C the results were DT40 TDP1 no CPT 18µM*, HepG2 tox 4%, HT1080 IDH1KD tx inconclusive, TGFb SMAD3 inh 30%, TDP1 cell CPT 18µM* and HT1080NT lethal -15%.
Screening Cc1cc(C)cc(-n2ccnc(NCCc3ccccc3)c2=O)c1 returned DT40 TDP1 no CPT inconclusive, HepG2 tox -23%, TGFb SMAD3 inh 1% and TDP1 cell CPT inconclusive.
`CCCCCSc1nnc2c(n1)[nH]c1c(C)cccc12` gave DT40 TDP1 no CPT 2.9µM*, HepG2 tox 4%, TGFb SMAD3 inh -8% and TDP1 cell CPT 9.2µM*.
`Cc1ccc(NC(=O)C(=O)NCC(c2ccc3c(c2)OCO3)N2CCN(C)CC2)cc1C` (stereo unspecified) gave DT40 TDP1 no CPT inconclusive, HepG2 tox -6%, TGFb SMAD3 inh 16% and TDP1 cell CPT 16µM*.
`COC(=O)c1ccc(NC(=O)CN(Cc2ccccc2)S(=O)(=O)c2ccc(Cl)cc2)cc1` gave DT40 TDP1 no CPT inconclusive, HepG2 tox -22%, TGFb SMAD3 inh 18µM* and TDP1 cell CPT inconclusive.
Cc1ccc(-c2c3c([nH]c(=S)c2C#N)CCCC3)o1 was read as DT40 TDP1 no CPT inconclusive, HepG2 tox -17%, HT1080 IDH1KD tx -6%, TGFb SMAD3 inh -14%, TDP1 cell CPT 23µM* and HT1080NT lethal -4%.
Cc1ccc(Nc2c([N+](=O)[O-])c(=O)oc3ccccc23)cc1 was read as DT40 TDP1 no CPT 12µM*, HepG2 tox -16%, HT1080 IDH1KD tx inconclusive, TGFb SMAD3 inh -12%, TDP1 cell CPT inconclusive and HT1080NT lethal inconclusive.
`Cc1ccc(CNC(=O)c2cc3c(s2)-c2ccc(Cl)cc2SC3)cc1` gave DT40 TDP1 no CPT -26%, HepG2 tox 0%, TGFb SMAD3 inh -4% and TDP1 cell CPT inconclusive.
`CCOc1ccc(CCNS(=O)(=O)c2c(C)n[nH]c2C)cc1OCC` gave DT40 TDP1 no CPT -18%, HepG2 tox 6%, HT1080 IDH1KD tx 11%, TGFb SMAD3 inh -6%, TDP1 cell CPT 21µM* and HT1080NT lethal 13%.
Screening Cc1nnc(N2CCC(C(=O)N3CCCCC3)CC2)c2nn(-c3ccccc3)c(C)c12 returned DT40 TDP1 no CPT inconclusive, HepG2 tox -3%, TGFb SMAD3 inh -19% and TDP1 cell CPT -26%.
`COc1ccccc1OCC(=O)NNC(=S)NC(=O)c1ccco1` gave DT40 TDP1 no CPT 18µM*, HepG2 tox 6%, HT1080 IDH1KD tx -29%, TGFb SMAD3 inh inconclusive, TDP1 cell CPT inconclusive and HT1080NT lethal -27%.
Screening Cc1cc2c(cc1C)C(c1cc(Br)ccc1F)CC(=O)N2 (stereo unspecified) returned DT40 TDP1 no CPT 16µM*, HepG2 tox -34%, HT1080 IDH1KD tx inconclusive, TGFb SMAD3 inh inconclusive, TDP1 cell CPT inconclusive and HT1080NT lethal inconclusive.
